# Source: PubChem BioAssay (National Center for Advancing Translational Sciences (NCATS))
# The full list was thinned out, with hits kept by preference.
# Giardia FBPA inh: blocks Giardia fructose-bisphosphate aldolase activity. A8B2U2. Potency, µM (doses to about 59.6 µM), for inactives: top-dose activity, negative = inhibition, most hits filed as inhibitors. hit rate 0.71% among 290,000. purified Giardia FBPA. AID 2451; further: potency means the concentration at half of the fitted maximal effect; on the % scale 0 is the no-effect control and ±100 the full control effect; nearly all actives have a fitted effect of over 55% in size
# Target sequence (A8B2U2 whole entry, looked up): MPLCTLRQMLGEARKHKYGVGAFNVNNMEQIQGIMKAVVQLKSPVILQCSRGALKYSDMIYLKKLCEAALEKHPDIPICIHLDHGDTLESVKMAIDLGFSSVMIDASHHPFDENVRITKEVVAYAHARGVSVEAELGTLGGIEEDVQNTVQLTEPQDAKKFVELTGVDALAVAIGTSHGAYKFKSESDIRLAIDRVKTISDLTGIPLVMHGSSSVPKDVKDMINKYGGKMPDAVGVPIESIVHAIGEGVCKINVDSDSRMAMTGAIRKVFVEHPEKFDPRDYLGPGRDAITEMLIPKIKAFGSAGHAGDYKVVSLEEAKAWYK
#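 40 nM FBPA preincubated 10 min at RT with compound (up to 57.5 uM final), then substrate plus GAPDH/TPI/NAD/arsenate coupling and diaphorase/resazurin added. Fluorescence read after 20 min at RT, 525/598 nm.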
# CHX counter: affects cycloheximide protein synthesis inhibition readout, counter-screen; max response, %; cell reporter, cycloheximide protein synthesis inhibition counterscreen; hit rate 12% among 300,000; in the data active means max response mostly above about 13%, no sharp cut-off; inactive means mostly below about 14%; further: read at 38.3 µM for the half of the compounds with a filed dose; 0% is about no effect
# Shiga toxin inh: inhibitors of Shiga toxin in Vero cells. Vero cells, Shiga toxin protein synthesis inhibition reporter. inhibition, % at 38.7 µM. hit rate 9.2% among 290,000. AID 2315; in the data active means inhibition mostly above about 28%, no sharp cut-off; inactive means mostly below about 43%; further: 0% is about no effect
# LmPK inhibitor: inhibitors of Leishmania mexicana pyruvate kinase; hit rate 0.37% among 290,000; Potency, µM (titrated, usually from 57.5 µM), inactives show at the highest dose activity change, negative = inhibition, hits mostly inhibitors; Q27686; purified LmPK, Kinase-Glo ATP luminescence, 1 h; further: potency means the concentration at half of the fitted maximal effect; on the % scale 0 is the no-effect control and ±100 the full control effect
#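 0.1 nM LmPK, 0.5 mM PEP, 0.1 mM ADP; 50 mM imidazole pH 7.2, 7 mM MgCl2, 50 mM KCl; 1 h RT. Kinase-Glo luminescence readout, normalized to no-enzyme (full inhibition) and uninhibited wells.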
# RE007 growth inh: less growth of the S. pombe RE007 Vpr strain. S. pombe RE007 Vpr strain, BacTiter-Glo ATP luminescence, 24 h. Potency, µM (titrated, usually from 92.2 µM), for the others: at the highest dose activity change, negative = less growth, usual class: inhibitors. hit rate 0.21% among 360,000; active means well fitted falling curve with a large enough effect; inconclusive means small, poorly fitted or top-dose-only effect; inactive means no such curve, though single readings can be large or run the other way; further: potency means the concentration at half of the fitted maximal effect; on the % scale 0 is the no-effect control and ±100 the full control effect; nearly all actives have a fitted effect of over 50% in size
#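 Fission yeast strain RE007, carrying one chromosomally integrated HIV-1 vpr copy, was seeded at OD 0.01 in PMG+AL medium with 23 nL pinned compound. After 24 h at 30 °C and 99% humidity, viability was read by BacTiter-Glo luminescence.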
# Tb PYK inh: blocks Trypanosoma brucei pyruvate kinase | TbPYK enzyme, Kinase-Glo Plus ATP luminescence, 45 min | Potency, µM (doses to about 76.8 µM), without a hit: at the top dose activity, negative = inhibition, most hits filed as inhibitors | hit rate 0.12% among 410,000 | AID 624173; further: potency means the concentration at half of the fitted maximal effect; on the % scale 0 is the no-effect control and ±100 the full control effect; nearly all actives have a fitted effect of over 50% in size
#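 Assay buffer: 50 mM TEA pH 7.2, 100 mM KCl, 10 mM MgCl2, 0.05% BSA, 0.01% Tween-20. Pyruvate kinase from T. brucei plus substrate met compound, then ADP (130 uM final). Luminescence was read post 45 min RT.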
# Numbers without * were called inactive; ? = inconclusive; / = no result shown; + = active, no number; [ ] = another dose, or the depositor's remark. Unless noted, the call rests on the fitted dose curve; in most records, active means well fitted curve in the direction sought with a large enough effect; inconclusive means small, poorly fitted or top-dose-only effect, or another doubt; inactive means no such curve, though single readings can be large; an effect the other way counts as inactive or inconclusive.
SMILES,Giardia FBPA inh,CHX counter,Shiga toxin inh,LmPK inhibitor,RE007 growth inh,Tb PYK inh
COc1ccc(NC(=O)c2cc(-c3cc(OC)c(OC)c(OC)c3)nc3ccccc23)cc1OC,-4.8%,7.6,19.0,-1.8%,4.6%,0.0%
CCOc1ccccc1NC(=O)C1CCCN(c2ncnc3onc(-c4ccc(F)cc4)c23)C1 (stereo not drawn),/,/,/,/,/,-5.2%
O=C(Nc1nnc(CC(=O)N2CCOCC2)s1)C1COc2ccccc2O1 (stereo not drawn),1.4%,-7.1,-10.0,-1.1%,-19.4%,1.8%
O=C(CN1C(=O)c2ccccc2C1=O)NCCc1c[nH]c2ccc(Cl)cc12,-1.0%,-3.1,15.6,5.3%,-5.9%,0.2%
CC(=O)N(Cc1cccnc1)c1nc2c(C)cc(C)cc2s1,/,/,/,/,/,0.5%[15.4 µM]
NC(=O)c1ccsc1NC(=O)c1ccc2c(c1)CCCC2,-9.0%,51.3*,59.2*,?,?,-15.9%
Cc1cc2c(s1)c1cnn(Cc3c(F)cccc3F)c(=O)c1n2C,/,-0.5,2.7,/,/,/
O=C(NCc1ccc(F)cc1)C1CCN(S(=O)(=O)c2ccc(Br)s2)CC1,5.1%,14.9*,37.1*,1.9%,-1.2%,-1.8%
COc1ccc(C(=O)Nc2ccc3ccccc3n2)cc1OC,7.9%,29.2*,/,1.9%,-16.9%,2.9%
CCOc1ccc2nc(SCC(=O)NCC3CCCO3)c(C#N)cc2c1 (stereo not drawn),/,1.3,3.4,-3.3%,7.9%,0.0%
COc1ccccc1CNC(=O)C(=O)c1cn(CC(=O)N2CCOCC2)c2ccccc12,/,9.5,28.5,-8.7%,5.4%,-12.5%
CCOC(=O)c1[nH]c2ccccc2c1NC(=S)Nc1cccc(C)c1C,-2.1%,28.7*,33.4,-8.6%,3.9%,-10.2%
Cc1cccc(NC(=O)c2ccc3ccccc3n2)c1C,-2.4%,22.9*,185.9*,-14.1%,8.0%,-0.6%
c1ccc(C2Oc3ccccc3C3CC(c4cccs4)=NN32)cc1 (stereo not drawn),-24.8%,56.4*,104.7*,-0.3%,?,-4.3%
Cc1ccccc1C(=O)Nc1nnc(-c2ccco2)o1,11.6%,33.1*,56.7*,-26.6%,-2.3%,1.1%
COc1ccc2oc(=O)c(-c3nc(-c4cc(OC)c(OC)c(OC)c4)no3)cc2c1,/,/,/,/,/,0.1%
CCOC(=O)c1c(C)[nH]c(C)c1S(=O)(=O)NCC(=O)N1CCN(c2cccc(C)c2)C(C)C1 (stereo not drawn),/,/,/,/,/,2.9%
CN(C(=O)c1cc2sccc2n1C)C1CCCCC1,-3.3%,42.3*,99.1*,1.1%,-10.4%,12.0%
COc1ccc2cc(C#N)c(SCC(=O)Nc3nonc3C)nc2c1,-3.7%,13.5,30.3,-0.9%,-4.8%,-7.7%
CCOc1ccccc1NC(=O)C(CC(C)C)NS(=O)(=O)c1ccc2c(c1)CCN2C(C)=O (stereo not drawn),/,/,/,/,/,3.4%
O=C(Nc1ccc(F)cc1F)c1ccc2c(c1)CCN2S(=O)(=O)c1ccc(Cl)cc1,/,/,/,/,/,2.0%
CCOc1ccc(/C=C/C(=O)Oc2ccc(OC)cc2)cc1,6.4%,-3.6,-12.1,1.0%,5.1%,1.5%
Cn1c(C(=O)N2CCCC(C(=O)O)C2)cc2sccc21 (stereo not drawn),7.5%,-5.9,-10.9,9.3%,-0.3%,1.1%
O=C(Nc1ccccc1N1CCN(C(=O)c2ccccc2)CC1)c1ccc([N+](=O)[O-])o1,3.4%,3.0,26.3,6.8%,-6.9%,-0.1%
c1ccc(N2CCN(c3nc4cc5c(cc4s3)OCO5)CC2)cc1,5.9%,52.5*,33.4*,1.7%,6.8%,-8.1%
SMILES,Giardia FBPA inh,CHX counter,Shiga toxin inh,LmPK inhibitor,RE007 growth inh,Tb PYK inh
NCCCC[C@H]1CNC(=S)N1CCc1cccc(F)c1,-7.7%,-0.7,-1.8,-3.4%,-8.0%,-1.6%
O=C(Nc1ccncc1)c1cc([N+](=O)[O-])ccc1Cl,2.2%,/,/,/,/,/
COc1ccc(-n2c(=O)c3c(c4cc(OC)ccc4n3C)n(CC(=O)N3CCCC3)c2=O)cc1,/,/,/,/,/,4.6%
COC(=O)CCC(=O)COc1ccccc1C#N,5.7%,26.6*,62.2*,1.0%,-9.4%,6.5%
COc1ccccc1C1(CC(=O)O)CCOC(C(C)C)C1 (stereo not drawn),2.2%,-1.8,-9.7,-4.5%,2.8%,-5.3%
CC/C(=N/NC(=O)c1ccc2c(c1)OCO2)c1ccccc1O,/,/,/,/,-9.8%,2.4%
Cc1[nH]n(-c2ccc([N+](=O)[O-])cc2)c(=O)c1C=NCCN1CCN(C(=O)c2ccc(Br)cc2)CC1,6.4%,-5.1,2.5,-25.5%,7.08µM*,-6.5%
CCCCN(C=O)c1c(CC)nc2ccc(C(=O)NCc3cccs3)cn12,/,/,/,/,9.4%[18.4 µM],2.7%
O=C(CSc1ncc(-c2ccc(F)cc2)[nH]1)N1CCCCC1,?,25.6*,43.6*,2.4%,4.7%,7.6%
CC1CCN(c2oc(-c3ccc(COc4ccccc4)o3)nc2C#N)CC1,/,/,/,/,/,-6.3%
COc1ccc2nc(NC(=O)c3cccc(-c4cc5ccccc5oc4=O)c3)sc2c1,-0.8%,34.1*,43.1*,2.7%,-0.2%,-0.7%
CCCCN1C[C@H](COC(=O)CCC)Oc2cccc(F)c2S1(=O)=O,/,/,/,/,2.5%,-4.6%
Cc1nc2sc3c(c2c2nnc(SCC(=O)NCc4ccco4)n12)CCCC3,-0.3%,27.6*,+,0.3%,-8.8%,3.3%
O=C(COc1ccc(Cl)cc1Cl)Nc1cccnc1,8.4%,45.5*,86.3*,0.0%,4.5%,3.2%
CN1CCc2c(sc(NC(=O)c3ccc([N+](=O)[O-])o3)c2C(N)=O)C1,/,27.4*,25.5*,1.8%,-28.6%,0.9%
Nc1ccc(C(=O)N/N=C\c2ccc(OC(=O)c3ccccc3Cl)cc2)cc1,-5.7%,37.6*,21.1,9.2%,-9.3%,2.3%
Cc1ccc(NC(=O)NCc2ccc3[nH]c(C)cc3c2)cc1,-5.5%,44.9,40.8*,-0.9%,1.6%,1.1%
O=C(O)C=C1CCN(c2ncc(C(F)(F)F)cc2Cl)CC1,11.3%,26.2*,33.9,0.6%,-10.0%,-1.7%
CCn1cnc2sc(-c3ccccc3)cc2c1=O,3.5%,29.4*,112.0*,-10.9%,-16.4%,-11.5%
COc1ccc(-c2csc(NC(=O)c3cccs3)c2C(=O)O)cc1OC,-29.3%,28.3,28.4*,-18.2%,29.5%,-7.5%
O=C(Nc1ccc(-c2nc3cccnc3s2)cc1)C1CCCO1 (stereo not drawn),8.4%,17.4,13.2,14.1µM*,-16.5%,?
Cc1noc(C(=O)Nc2ccc(F)c(Cl)c2)c1Cl,5.1%,29.0*,29.7*,-5.4%,106.6%,-6.0%
N=C1/C(=C\c2ccc(OC(=O)c3ccccc3)cc2)C(=O)N=C2SC(N3CCOCC3)=NN12,-16.8%,15.2*,11.3,1.5%,-13.1%,-3.6%
Cc1ccc(O)c(-c2cc(C(F)(F)C(F)F)[nH]n2)c1,-0.7%,18.6*,47.0,1.5%,1.7%,0.1%
CCCCN1C(=O)C(CC(=O)NCCCCc2ccccc2)CC(C(=O)N(C)C)=C1C (stereo not drawn),/,/,/,/,-13.1%,2.2%
